# High-throughput results deposited in PubChem by National Center for Advancing Translational Sciences (NCATS).
# An excerpt weighted towards active compounds, which were near 14% of everything screened.
# NS1 inh: influenza NS1 inhibition; 0.4% of 270,000 active; Potency, µM (series often up to 46.1 µM), for the others: at the highest dose activity, positive = more growth; AID 2326; calls by dose curve; note: potency is the fitted concentration of half-maximal effect; actives are rising curves; nearly all actives have a fitted effect of over 50% in size
#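 A cell-based growth assay was used: compounds that relieve NS1-induced slow growth of budding yeast raise OD600. Assay medium was yeast nitrogen base with ammonium sulphate and -URA supplement, pH 6.0, with 2% galactose.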
# CHX counter: counter-screen for Shiga toxin inhibitors: cycloheximide protein synthesis inhibition. cell reporter, cycloheximide protein synthesis inhibition counterscreen. 12% of 300,000 active. max response, %. AID 2314; in the data active = max response mostly above about 13%, no sharp cut-off; inactive = mostly below about 14%; note: read at 38.3 µM for the half of the compounds with a filed dose; 0% is about no effect
# LmPK inh: LmPK (Leishmania mexicana) enzyme inhibition | Q27686 | purified LmPK, Kinase-Glo ATP luminescence, 1 h | Potency, µM (top dose mostly 57.5 µM), inactives show at the highest dose activity change, negative = inhibition, usual class: inhibitors | 0.37% of 290,000 active | AID 1721; note: potency is the fitted concentration of half-maximal effect; % is set by controls: 0 for no effect and ±100 for the full control effect
#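 ATP generated from ADP (0.1 mM) and PEP (0.5 mM) by 0.1 nM LmPK over 1 h at room temperature (pH 7.2 imidazole buffer) was detected by coupled luciferase luminescence. Values were normalized to uninhibited and no-enzyme wells.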
# Giardia FBPA inh: blocks Giardia fructose-bisphosphate aldolase activity | AID 2451 | Potency, µM (titrated, usually from 59.6 µM), for the others: at the top dose activity, negative = inhibition, usual class: inhibitors | purified Giardia FBPA | 0.71% of 290,000 active; note: potency is the fitted concentration of half-maximal effect; % is set by controls: 0 for no effect and ±100 for the full control effect; nearly all actives have a fitted effect of over 55% in size
# Target sequence (A8B2U2 whole entry, looked up): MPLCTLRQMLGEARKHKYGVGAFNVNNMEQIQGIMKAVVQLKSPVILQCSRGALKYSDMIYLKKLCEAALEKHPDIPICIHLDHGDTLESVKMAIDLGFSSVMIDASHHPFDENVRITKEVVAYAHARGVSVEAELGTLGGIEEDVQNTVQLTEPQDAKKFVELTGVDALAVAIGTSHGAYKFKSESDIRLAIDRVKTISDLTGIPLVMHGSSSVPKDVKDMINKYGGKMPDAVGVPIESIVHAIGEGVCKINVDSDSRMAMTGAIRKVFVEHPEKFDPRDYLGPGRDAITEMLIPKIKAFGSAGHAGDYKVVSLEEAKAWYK
#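 Giardia FBPA (40 nM reagent) was preincubated 10 min at RT with compound (up to 57.5 uM final), then substrate plus GAPDH/TPI/NAD/arsenate coupling system with diaphorase/resazurin was added; resorufin fluorescence (525/598 nm) was read after 20 min.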
# Shiga toxin inh: blocks Shiga toxin action in Vero cells | Vero cells, Shiga toxin protein synthesis inhibition reporter | inhibition, % at 38.7 µM | 9.2% of 290,000 active | AID 2315; in the data active = inhibition mostly above about 28%, no sharp cut-off; inactive = mostly below about 43%; note: 0% is about no effect
# An asterisk follows results filed as active; i = inactive; ? = inconclusive; · = no result given; + = active, no number; ! = a repeat was not active; [ ] = remark or other dose. Unless noted, calls come from the whole dose curve; as a rule, active = well fitted curve in the direction sought with a large enough effect; inconclusive = small, poorly fitted or top-dose-only effect, or another doubt; inactive = no such curve, though single readings can be large; an effect the other way counts as inactive or inconclusive.
SMILES,NS1 inh,CHX counter,LmPK inh,Giardia FBPA inh,Shiga toxin inh
COC(=O)CC1C(=O)NCCN1C(=O)c1ccc([N+](=O)[O-])cc1 (stereo unspecified),5%,-5,5%,4%,6
C=C(C)C(O)/C=C/c1cccc(OC)c1 (stereo unspecified),·,·,·,4%[12.9 µM],·
O=C(Cc1ccccc1)Nc1nc2ccc(Cl)cc2c2nc(-c3ccco3)nn12,·,·,·,15%,·
CCCC(=O)Nc1ccc2c(c1)nc1n2CCN(CCOC)C1,3%,5,0%,?,4
CC(C)(C)c1nnc(NC(=O)c2cccnc2)s1,-3%,21*,-6%,-15%,28
CCCCC(=O)Nc1cccc(-c2nc3ncccc3o2)c1,-23%,7,-6%,3%,33
CCOC(=O)C1CCN(C(=O)CNC(=O)c2nn(-c3ccc(OC)c(Cl)c3)c(=O)c3ccccc23)CC1,17%,25*,0%,6%,35
Cc1cccc(/C=N\NC(=O)c2ccc(Cl)cc2)c1O,-6%,62*,2%,6%,82*
O=C(NCc1nnc(SCC(=O)N2CCCCCC2)o1)c1ccccc1F,6%,10,-11%,·,-2
COc1ccccc1C(=O)Nc1ccc2c(c1)C(=O)NC2=O,1%,28*,0%,-18%,22*
C/C(=N\NC(=O)c1ccccc1)c1ccccc1F,-6%,26*,?,0%,87*
CCC1CCCCN1C(=O)c1cc(-c2ccc(Cl)c(Cl)c2)on1 (stereo unspecified),-77%,39*,7%,3%,94*
C=CCNC(=O)c1cc(-c2ccc(Br)cc2)on1,-13%,24*,4%,7%,89*
C/C(=N/NC(=O)CN1CCN(Cc2ccccc2Cl)CC1)c1cccs1,-2%,6,1%,6%,6
S=C(NCc1ccccn1)Nc1ccc(Br)cc1Cl,-61%,18*,2%,-8%,44*
CCN(CC)S(=O)(=O)c1cc(NC(=O)NCCCl)ccc1C,-1%,7,7%,-9%,24
CCOCCCNC(=S)N(CCCN(C)C)Cc1cc2cc3c(cc2[nH]c1=O)OCCO3,21%,-4,0%,4%,-5
COc1ccc(-c2nc3c(c4c2CC(C)OC4)CN(CCC(C)C)CC3)cc1 (stereo unspecified),·,·,·,-8%[12.9 µM],·
Cc1cc(C)nc(NS(=O)(=O)c2ccc(NC(=O)CN3C(=O)c4ccccc4C3=O)cc2)n1,4%,-2,8%,13%,5
Cc1nc(COc2ccccc2Cl)sc1-c1ccnc(N)n1,-2%,19*,1%,3%,49*
COC(=O)C1=C(C(=O)OC)[C@@H]2Nc3ccccc3[C@@]23C[C@@H](C(=O)OC)N(S(=O)(=O)c2ccc(C#N)cc2)C3=N1,·,·,-6%[11.5 µM],3%[12.9 µM],·
c1ccc(COc2ccc(OCCN3CCCC3)cc2)cc1,3%,50*,-2%,-9%,69*
O=C(COC(=O)CCc1c[nH]c2ccccc12)NCc1ccccc1,-7%,2,6%,-1%,-3
COc1ccc(-c2nc(-c3ccccc3OC)no2)cc1OC,-59%,66*,0%,-2%,162*
CC(C)Nc1oc(-c2cccc3ccccc23)nc1C#N,-14%,30*,-1%,12%,84*
SMILES,NS1 inh,CHX counter,LmPK inh,Giardia FBPA inh,Shiga toxin inh
Cc1ccc(C)c(OCCCC(=O)N2CCOCC2)c1,-1%,27*,1%,2%,44*
O=C(N/N=C/c1cccnc1)c1cccc(N2CCCC2=O)c1,0%,27*,3%,3%,35
CCN(CC(=O)Nc1ccc2c(c1)OCCO2)C(=O)C1CCCCC1,-7%,-2,-2%,0%,15
CCc1ccc(NC(=O)C(C)OC(=O)c2ccc(NS(=O)(=O)c3ccc(C)c([N+](=O)[O-])c3)cc2)cc1 (stereo unspecified),-35%,4,0%,11%,9
CCC(CC)C(=O)Nc1ccc(C(=O)c2ccccc2)cc1,-22%,18*,6%,3%,50*
CCc1nc(C)c(C(=O)N2CCCC(C(=O)Nc3cccc(-c4cccc(C)c4)c3)C2)o1 (stereo unspecified),-43%,54*,-9%,·,87*
Cc1cc(C)n(-c2nc3ccccc3c(=O)n2OCC(=O)OCc2ccccc2)n1,-86%,15*,8%,3%,36
CCOC(=O)C1(C(C)C)Oc2ccccc2C(c2ccc(OC)cc2)=C1C(=O)OC (stereo unspecified),·,5,·,-5%,i
COc1ccc(-c2cc(OC)c3ccccc3n2)cc1,-39%,14,2%,-4%,+
O=C1c2ccccc2C(=O)N1CCCc1nc(-c2ccccn2)no1,?,23*,4%,-1%,84*
COc1cccc2cc(C(=O)NCc3ccco3)c(=Nc3ccc(C(=O)O)cc3)oc12,-6%,76*,-1%,7%,196*
Cc1cc(-c2nnc(SCC(=O)N3C(C)CCCC3C)o2)no1 (stereo unspecified),-1%,-2,-8%,15%,23
O=C(COc1ccccc1F)N/N=C1\CCCc2ccccc21,5%,35*,-13%,-3%,79*
O=C(Cc1ccccc1)n1nc(-c2ccco2)nc1SCc1ccccc1,-72%,28*,4%,?,42
O=c1[nH]c(-[n+]2ccc3ccccc3c2)c(/C=N/N=C(\[O-])c2ccccc2)s1,-2%,17*,-3%,-3%,40
CCCC(=O)c1ccc(N2CCCC2)c(F)c1,2%,37*,0%,10%,76*
O=C(NCc1c(F)cccc1F)c1cc(COc2c(F)cccc2F)on1,2%,26*,2%,-3%,97*
Cc1ccc(Nc2nc(NCc3ccco3)c3ccccc3n2)cc1,·,30*,-6%,-4%,43
Oc1ccc(NCc2ccc(OCc3ccccc3)cc2)cc1,-4%,50*,0%,?,153*
Oc1[nH]c(=S)sc1C=C1N=c2ccccc2=N1,1%,25*,16µM*,-9%,38*
Cc1c(C(=O)N2CCCCC2C)sc2nc3n(c(=O)c12)CCC3 (stereo unspecified),3%,-3,-2%,1%,1
COCCn1c(=O)c(-c2ccccc2)nc2cnc(Nc3ccccc3)nc21,·,·,·,0%,·
NNC(=O)c1c(O)c2cccc3c2n(c1=O)CCC3,8%,-1,6%,1%,-7
Cc1cc(NCCCn2ccnc2)n2nc(-c3ccc(F)cc3)cc2n1,0%,20*,1%,2%,29*
CCC(C(=O)NC1CCCCC1)n1c2ccccc2c2nc(=O)cc(C)n21 (stereo unspecified),9%,-3,-1%,·,18
SMILES,NS1 inh,CHX counter,LmPK inh,Giardia FBPA inh,Shiga toxin inh
CCCc1cc2c(cc1NC(=O)c1ccc(Br)cc1)OCO2,-8%,-1,4%,0%,-3
c1ccc(OCC2CCNCC2)nc1,-4%,-1,3%,?,-7
O=C(OCc1nnc(-c2ccc(Br)cc2)o1)c1ccco1,-39%,28*,-1%,6%,40
CCOC(=O)CNC(=O)CSc1ccc(-c2nc3ccccc3[nH]2)cn1,-2%,3,-1%,-2%,5
Cc1cc2ccccc2n1CCNC(=O)C(C)(C)C,-13%,-1,3%,-4%,17
O=C(c1cnn2c(C(F)F)cc(-c3ccccc3)nc12)N1CCCCC1c1cccnc1 (stereo unspecified),-4%,-2,-3%,3%,14
